# Sampled rows, rich in hits. Any-hit rate of the full collection: about 4.3%.
# NALP1 yeast inh: inhibitors of NALP1 inflammasome in yeast; S. cerevisiae NALP1/ASC/caspase-1 growth, X-gal OD620, 72 h; inhibition, % at 10 µM; hit rate 0.61% among 280,000; in the data active = inhibition mostly above about 24%, no sharp cut-off; inactive = mostly below about 32%
# dFosB act: mouse delta FosB homodimer activation; AID 493131; hit rate 0.99% among 340,000; P13346; activation, % at 25 µM; purified delta FosB, TAMRA-CDK5 oligo fluorescence polarization; percent of positive-control signal above neutral wells;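 active = mean activation above about 17%, with every replicate also reaching it, limit read from the data, passing the limit was not always enough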
# Target sequence (P13346 whole entry, looked up): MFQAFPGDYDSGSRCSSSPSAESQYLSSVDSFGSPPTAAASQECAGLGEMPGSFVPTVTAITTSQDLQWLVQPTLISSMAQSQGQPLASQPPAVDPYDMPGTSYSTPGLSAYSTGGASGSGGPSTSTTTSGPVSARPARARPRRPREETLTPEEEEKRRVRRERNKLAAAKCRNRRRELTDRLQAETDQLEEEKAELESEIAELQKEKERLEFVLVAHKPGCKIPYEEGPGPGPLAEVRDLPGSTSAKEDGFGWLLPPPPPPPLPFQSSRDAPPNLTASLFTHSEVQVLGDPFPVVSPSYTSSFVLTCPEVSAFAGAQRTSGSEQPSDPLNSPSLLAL
# Yeast superoxide: lowers age-related superoxide in aged yeast cells | superoxide response (% of plate mean), % at 10 µM | S. cerevisiae aged cells, superoxide DHE fluorescence; stronger effect = lower value | hit rate 0.18% among 330,000;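 active = superoxide response under a set limit, about three screen SD below normal, cut at about 65% in these data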;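 note: yeast aged for seven days with compound at 30 °C before DHE staining; 100% = average MFI of all compound-treated wells on the plate with controls excluded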
# UBC13 inh: blocks human UBC13 polyubiquitin chain formation. TR-FRET. P61088. hit rate 0.47% among 330,000. inhibition, % at 20 µM; in the data active = inhibition above about 45%, passing the limit was not always enough
# GRIN3A LBD mod: modulates the human NR3A ligand-binding domain. NR3A LBD differential scanning fluorimetry, Tm shift; 0% = protein alone, 100% = glycine-bound protein. Tm shift relative to glycine control, % at 25 µM. hit rate 2.5% among 340,000. AID 1259313;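 active = melting temperature shift of at least 10% of the positive control shift, at one fixed dose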
# Superoxide pick: yeast aging superoxide inhibition, cherry pick confirmation. shares compounds with Yeast superoxide. S. cerevisiae aging, superoxide DHE fluorescence; stronger effect = lower value. superoxide response (% of plate), % at 10 µM. hit rate 1% among 850. AID 434994;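 active = superoxide signal below 65% of the plate average of sample wells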;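 note: cells aged with compound for 7 days at 30 degrees C before staining; 100% equals mean DHE fluorescence of all compound wells on the plate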
# DHE counter: DHE fluorescence interference, counter-screen artifact | fluorescence response, % at 10 µM | 850 tested, under 10 active | S. cerevisiae BY4741, flow cytometry; stronger effect = lower value | AID 435000 | shares compounds with Yeast superoxide;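 active = fluorescence response below 15%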;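 note: percent of the mean fluorescence averaged over all compound wells on the plate; lower means stronger quenching of DHE signal or ROS scavenging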
# Starred values were filed as active, the others as inactive; · = no result given.
SMILES,NALP1 yeast inh,dFosB act,Yeast superoxide,UBC13 inh,GRIN3A LBD mod,Superoxide pick,DHE counter
Cc1ccc(-n2c(SCC(=O)c3c(N)n(C4CC4)c(=O)[nH]c3=O)nnc2N2CCOCC2)cc1,·,-3,·,-3,2,·,·
N#Cc1ccccc1NC(=O)CN1CCN(c2ccccn2)CC1,13,-1,98,8,2,109,100
Cc1ccc(-n2nnnc2-c2ccccc2)cc1,7,-2,104,11,-1,·,·
C=CCN(CC=C)CC(O)Cn1c2ccccc2c2ccccc21 (configuration not stated),8,-8,97,2,-1,92,98
CCNC(=S)NNC(=O)c1csc2c1CCCC2,-21,-1,58*,-11,2,88,103
COC(=O)c1ccc(Nc2nnc(-c3ccc(C)c(S(=O)(=O)NCC4CCCO4)c3)c3ccccc23)cc1 (configuration not stated),16,2,95,8,-5,87,92
O=C(NCc1cccc(C(F)(F)F)c1)C1CC(c2ccccc2C(F)(F)F)=NO1 (configuration not stated),-16,1,·,0,-4,·,·
CC1Cn2c(nc3sc4c(c3c2=O)CC(C)(C)OC4)N1CCO (configuration not stated),10,5,98,2,1,·,·
C[C@H](CO)N1C[C@H](C)[C@@H](CN(C)Cc2ccncc2)Oc2c(NC(=O)C3CC3)cccc2C1=O,·,-6,117,8,-1,·,·
CCOc1ccc(C(=O)N2CCN(c3cccc(C)c3C)CC2)cc1,-15,-3,99,6,0,107,89
Oc1ccc(Cl)cc1CNCc1ccc(C(F)(F)F)cc1,·,4,86,30,-4,·,·
Cc1cc(C)cc(N(C(=O)c2csnn2)C(C(=O)NC2CCCC2)c2ccccn2)c1 (configuration not stated),12,2,98,-2,1,·,·
COc1c(O)c(=O)n2c3ccccc3c3ccnc1c32,·,1,62*,-20,-1,89,95
Cc1ccsc1CNS(=O)(=O)c1ccc(F)cc1,19,-7,60*,-4,-1,88,91
N#CCSc1nnc(-c2c[nH]c3ccccc23)o1,12,4,100,15,-17,·,·
O=S(=O)(NCC(c1ccc2c(c1)OCO2)N1CCOCC1)c1ccc(Br)cc1 (configuration not stated),·,-15,104,0,1,·,·
COc1ccc(C(=O)N2CCN(c3ccccc3OC)CC2)cc1,12,-4,109,8,0,97,91
CCN(CC)c1ccc(/C=C/c2cc(-c3ccccc3)c3ccccc3n2)cc1,-13,1,55*,·,0,91,101
CC1CC(C)CN(CC(=O)NCCc2ccc(S(N)(=O)=O)cc2)C1 (configuration not stated),-1,-3,62*,7,0,108,118
Cc1ccc(-c2nnc(Nc3ccc(C(=O)N(C)C)cc3)c3ccccc23)cc1S(=O)(=O)NCC1CCCO1 (configuration not stated),39,-2,97,-4,-3,115,115
CCOC(=O)c1c(Nc2ccc(Cl)cc2)sc(/C=C2\C=Nc3ccccc32)c1O,0,-9,107,-36,-4,·,·
CCOc1ccccc1/C=C/c1onc(C)c1S(=O)(=O)N1CCC(C(=O)NC(C)(C)C)CC1,17,-6,105,-14,-3,·,·
CS(=O)(=O)N(CC(=O)N1CCCC1)c1cccc(F)c1,23,-8,97,-7,-1,·,·
CCn1c2ccc(/C(C)=N\O)cc2c2cc(/C(C)=N\O)ccc21,-19,-5,91,-4,-1,112,81
Cc1ccc(CN(CC(=O)NCCc2ccccc2)C(=O)CCCC(=O)Nc2cc(C)on2)cc1,10,-3,64*,2,2,108,91
SMILES,NALP1 yeast inh,dFosB act,Yeast superoxide,UBC13 inh,GRIN3A LBD mod,Superoxide pick,DHE counter
OCCNCC(O)Cn1c2ccccc2c2ccccc21 (configuration not stated),-20,-3,117,2,3,91,89
Cc1ccccc1Cn1cc(NC(=O)c2noc3c2CC(C(C)(C)C)CC3)cn1 (configuration not stated),3,-15,65*,-11,-7,121,99
Cc1c(NC(=O)c2ccc3c(c2)OCO3)cccc1-c1nc2ccccc2s1,2,1,119,-2,-8,·,·
COc1cc(C)c(S(=O)(=O)N2CCCC2)cc1C(C)C,6,-2,91,1,0,92,90
O=C(CN1CCN(c2ccccn2)CC1)Nc1cccc(Cl)c1Cl,12,-3,86,-2,-2,111,109
O=C(CN1CCN(c2ccc([N+](=O)[O-])cc2)CC1)Nc1ccccn1,2,4,60*,-18,2,107,115
